The values that follow come from PubChem BioAssay (Tox21).

Inconclusive results are not listed. Where a call stands in place of a potency, no number is given. Activity calls are given as the source filed them. Calls come from the whole dose curve; as a rule, active = well fitted curve in the direction sought with a large enough effect in the repeat runs; inconclusive = weak or mixed curves; inactive = no such curve, though single readings can be large; an effect the other way counts as inactive or inconclusive.

One experiment deals with Androgen receptor (Homo sapiens) (UniProt P10275). Briefly: qHTS assay to identify small molecule agonists of the androgen receptor (AR) signaling pathway using the MDA cell line (AID 743040; note: nearly all actives have a fitted effect of over 20% in size). The note with it: MDA-kb2 AR-luc cells, MMTV luciferase, 16 h; series mostly up to 70.3 µM. In a few lines: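 Agonist activity is measured as luciferase luminescence in human MDA-kb2 cells whose MMTV reporter responds to both AR and GR. Compounds in DMSO incubate 16 h at 37C, 0% CO2, and ONE-Glo is read after 30 min.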
Chain of Androgen receptor (Homo sapiens) (P10275 whole entry, looked up): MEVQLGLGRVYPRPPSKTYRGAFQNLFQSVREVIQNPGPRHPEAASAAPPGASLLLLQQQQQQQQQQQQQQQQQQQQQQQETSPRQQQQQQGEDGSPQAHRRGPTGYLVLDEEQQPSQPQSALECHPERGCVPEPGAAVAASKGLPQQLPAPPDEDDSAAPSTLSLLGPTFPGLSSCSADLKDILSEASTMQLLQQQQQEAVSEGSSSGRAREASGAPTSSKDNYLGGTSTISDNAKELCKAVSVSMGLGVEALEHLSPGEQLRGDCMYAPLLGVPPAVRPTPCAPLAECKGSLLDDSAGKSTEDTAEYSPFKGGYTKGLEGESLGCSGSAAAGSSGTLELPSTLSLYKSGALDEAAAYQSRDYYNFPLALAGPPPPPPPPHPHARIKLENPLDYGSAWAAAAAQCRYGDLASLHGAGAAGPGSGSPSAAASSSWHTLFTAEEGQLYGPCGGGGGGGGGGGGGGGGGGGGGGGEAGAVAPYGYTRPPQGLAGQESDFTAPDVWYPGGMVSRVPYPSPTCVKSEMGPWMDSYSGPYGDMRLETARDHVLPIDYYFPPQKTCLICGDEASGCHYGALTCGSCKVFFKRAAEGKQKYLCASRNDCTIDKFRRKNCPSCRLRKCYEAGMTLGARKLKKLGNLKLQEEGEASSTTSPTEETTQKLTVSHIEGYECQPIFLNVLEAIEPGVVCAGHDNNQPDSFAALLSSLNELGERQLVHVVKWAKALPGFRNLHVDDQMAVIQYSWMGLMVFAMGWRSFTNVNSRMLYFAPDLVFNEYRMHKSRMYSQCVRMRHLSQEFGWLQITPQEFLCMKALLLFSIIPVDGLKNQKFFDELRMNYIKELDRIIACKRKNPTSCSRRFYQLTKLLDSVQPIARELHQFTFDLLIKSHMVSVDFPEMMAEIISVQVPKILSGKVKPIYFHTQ
In general terms: qHTS replaces the single test concentration by a dilution series.
Consider `Cc1cccc(Nc2ccccc2)c1`, for which the Potency result was “inactive”.

Regarding `CN1CCN(C(c2ccccc2)c2ccccc2)CC1`, the Potency entry was “inactive”.

For the molecule `O=C(Nc1ccccc1)c1ccccc1O`, the Potency result is “inactive”.

On to `COc1ccc(-c2nc3ccc(C4=NNC(=O)CC4C)cc3[nH]2)cc1` (stereo not given), for which the Potency result was “inactive”.

System in the next experiment: not listed separately
Briefly: qHTS assay to identify small molecule antagonists of the androgen receptor (AR) signaling pathway using the MDA cell line - cell viability counter screen (AID 743041; note: nearly all actives have a fitted effect of over 45% in size). The note with it: MDA-kb2 viability, CellTiter-Fluor, 16 h, cells co-treated with R1881 androgen agonist; series mostly up to 70.3 µM. In a few lines: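 qHTS viability read-out; MDA-kb2 AR-luc; R1881-stimulated; 16 h exposure at 37C, 0% CO2; CellTiter-Fluor, 30 min; fluorescence intensity.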
For the molecule `Cc1ccccc1S(=O)(=O)O`, the Potency result is “inactive”.

For `COc1cc2nc(N3CCN(C(=O)C4COc5ccccc5O4)CC3)nc(N)c2cc1OC` (stereo not given), the Potency entry is “inactive”.

Turning to `C=CC(=O)OCCOc1ccccc1`, the Potency entry is “inactive”.

As to `C[C@H]1C[C@H]2[C@@H]3CCC4=CC(=O)C=C[C@]4(C)[C@@]3(Cl)[C@@H](O)C[C@]2(C)[C@@]1(O)C(=O)CO`, the Potency entry was “inactive”.

On to `CCOc1ccc(O)cc1`, for which the Potency entry is “inactive”.

As for `Clc1ccc2c(c1)CCc1cccnc1C2=C1CCNCC1`, the Potency result was “inactive”.

Regarding `CC(C)=CCC/C(C)=C/CC/C(C)=C/CO`, the Potency entry is “inactive”.

As to `CCCCCCCN`, the Potency result was “inactive”.

For `CCCCCCCC#N`, the Potency entry was “inactive”.

For the molecule `COCC(C)OC(C)=O` (stereo not given), the Potency result was “inactive”.

In the case of `CCCCC(CC)CN1C(=O)C2C3C=CC(C3)C2C1=O` (stereo not given), the Potency result is “inactive”.

With `C1CCCNCCC1`, the Potency result was “inactive”.

For the molecule `CC1=CC=C(C(C)C)CC1`, the Potency result is “inactive”.

On to `Cc1cccc(Nc2ccccc2)c1`, for which the Potency result was “inactive”.

On to `C=C1[C@H]2CC[C@@H]3[C@H]2C(C)(C)CCC[C@]13C`, for which the Potency entry was “inactive”.

As to `CCCCC`, the Potency result was “inactive”.

As for `COc1cc(Cl)ccc1Oc1ccc(Cl)cc1Cl`, the Potency entry is “inactive”.

`CN1CCN(C(c2ccccc2)c2ccccc2)CC1`: the Potency entry is “inactive”.

Take `O=C1OC(=O)C2C3C=CC(C3)C12` (stereo not given): the Potency entry was “inactive”.

Turning to `CCCCCCCCCCCC(=O)OC[C@@H](O)[C@H]1OC[C@H](OCCO)[C@H]1OCCO`, the Potency result was “inactive”.

As for `CCn1cc(C(=O)O)c(=O)c2cnc(N3CCNCC3)nc21`, the Potency result is “inactive”.
